Experimental findings from PubChem BioAssay (NCI) are described below.

SMILES strings stand for the structures. Compounds without any hit were thinned out: in the full panel of roughly 79,000, 15% have a hit. Unmarked numbers belong to inactive results. Calls of active or inactive are those of the source. Cut-off read from the data, not from the text of the source: active = growth inhibition above about 70%; inactive = the rest.

Assay [1] can be described thus: NCI Yeast Anticancer Drug Screen. Data for the rad50 strain (AID 155).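 Note: 0% = growth of vehicle-only cultures of the same strain.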 The settings on record: S. cerevisiae rad50 strain growth inhibition; at 50.0 µM; stronger effect = higher value. In outline: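 Inhibition values express reduced yeast growth in compound-treated cultures relative to vehicle-treated controls.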
The nature of assay [2]: NCI Yeast Anticancer Drug Screen. Data for the mec2-1 strain (AID 157). Particulars: S. cerevisiae mec2-1 strain, at 50.0 µM, stronger effect = higher value. In outline:
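Yeast mec2-1 mutant treated with compound. Readout: growth inhibition vs vehicle controls.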

Assay [3] in a line: NCI Yeast Anticancer Drug Screen. Data for the sgs1 mgt1 strain (AID 161).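 Note: 0% = growth of cultures given vehicle only.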 The settings on record: S. cerevisiae sgs1 mgt1 strain, at 50.0 µM, stronger effect = higher value. In outline: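 Read-out: growth inhibition vs vehicle controls. Cells: mutant yeast strain deficient in DNA damage repair.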
A short description of assay [4]: NCI Yeast Anticancer Drug Screen. Data for the cln2 rad14 strain (AID 165).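 Note: 0% = growth equal to vehicle treated cultures.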 Particulars: S. cerevisiae cln2 rad14 strain, at 50.0 µM, stronger effect = higher value. In outline:
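cln2 rad14 yeast strain; compound exposure; growth inhibition read vs vehicle controls.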

Assay [5] can be described thus: NCI Yeast Anticancer Drug Screen. Data for the bub3 strain (AID 167). Particulars: S. cerevisiae bub3 mutant strain, at 50.0 µM, stronger effect = higher value. Summed up: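 Steps: expose the mutant yeast strain to compound; grow alongside vehicle-treated cultures; measure growth; express inhibition against the vehicle cultures.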
A short description of assay [6]: NCI Yeast Anticancer Drug Screen. Data for the mlh1 rad18 strain (AID 175). The settings on record: S. cerevisiae mlh1 rad18 strain growth inhibition; at 50.0 µM; stronger effect = higher value. Summed up:
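Yeast w/ defined DNA-repair lesions; compound exposure; growth vs vehicle controls → % inhibition.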

For `O=Cc1ccccc1COC(=O)c1cc(C(=O)OCc2ccccc2C=O)c(C(=O)OCc2ccccc2C=O)cc1C(=O)OCc1ccccc1C=O`, the growth inhibition in assay [1] was 13.9%; in assay [2] it was 7.15%; in assay [3], -14.2%; in assay [4] it was -2.8%; in assay [5], -4.9%; in assay [6], 5.25%.

`C[C@@]12CCC[C@H]1[C@@H]1CCC3=CC(=O)CC[C@]3(C)[C@H]1CC2`: the growth inhibition in assay [1] is 4.15%; in assay [2] it was 1.45%; in assay [3], -5.55%; in assay [4], -27.1%; in assay [5], 10.7%; in assay [6], 1.05%.

Take `Cc1cc(Cl)cc2c1NC(=O)C2(O)CC(=O)c1ccco1` (stereo unspecified): the growth inhibition in assay [1] was 6.55%; in assay [2], -12.4%; in assay [3], -13.8%; in assay [4], 9.65%; in assay [5], -11.7%; in assay [6] it was -4.65%.

Turning to `O=[N+]([O-])c1ccc(C2=Nc3ccccc3S(=O)C(c3ccccc3)C2)cc1` (stereo unspecified), the growth inhibition is 5.3% in assay [1]; -27.3% in assay [2]; 19.9% in assay [3]; 3.45% in assay [4]; 10.7% in assay [5]; 20.6% in assay [6].

For `O=C(CCl)N1CCC(CC2(c3cc4ccccc4[nH]3)OCCO2)CC1`, the growth inhibition is -0.95% in assay [1]; 15.2% in assay [2]; 29.9% in assay [3]; -5.05% in assay [4]; 10.1% in assay [5]; 1.15% in assay [6].

Turning to `COc1ccc2c(c1OC)Oc1c(OC)ccc3c1C(C2)N(C)C[C@@H]3O` (stereo partly specified), the growth inhibition in assay [1] was 10.1%; in assay [2], 3.25%; in assay [3] it was -7.6%; in assay [4], -0.6%; in assay [5], 26.1%; in assay [6], -5.5%.

In the case of `O=C1CN(C(=O)Nc2ccccc2)c2ccccc2N1`, the growth inhibition in assay [1] was 26.6%; in assay [2], -25.5%; in assay [3], -8.3%; in assay [4], 4.55%; in assay [5] it was 7%; in assay [6] it was -5.5%.

As for `O=C(O)CCC(CCC(=O)O)(C(=O)O)c1ccccc1`, the growth inhibition in assay [1] is -20.1%; in assay [2], -6.5%; in assay [3], -8.75%; in assay [4], -42.1%; in assay [5], -1.65%; in assay [6], -7.8%.

As to `C1=C(c2ccccc2)NC2=N[C@H]3CCCC[C@@H]3N2C1c1ccccc1` (stereo partly specified), the growth inhibition in assay [1] was 18.9%; in assay [2] it was 10.4%; in assay [3], 22.8%; in assay [4] it was -7.55%; in assay [5] it was 33.8%; in assay [6], 91.5% (active).

Take `COC1(OC)C(c2ccc(Cl)cc2)C(C#N)(C#N)C1(OC)OC` (stereo unspecified): the growth inhibition is -7.25% in assay [1]; -13.2% in assay [2]; -14.2% in assay [3]; -48.4% in assay [4]; -1.15% in assay [5]; -7.45% in assay [6].

Turning to `Cc1c(Cl)cccc1NC(=O)Nc1ccccc1`, the growth inhibition in assay [1] was -1.35%; in assay [2], 3.3%; in assay [3], -6.25%; in assay [4] it was -8.1%; in assay [5], 4.1%; in assay [6] it was 7.65%.

`COc1ccc2c(c1)OCCN(C)OC2c1cccc(Cl)c1` (stereo unspecified): the growth inhibition is -4.55% in assay [1]; -6.45% in assay [2]; -7.15% in assay [3]; -5.15% in assay [4]; 9.4% in assay [5]; 6.7% in assay [6].

Regarding `C1=Cc2nc1c(-c1ccncc1)c1ccc([n-]1)c(-c1ccncc1)c1nc(c(-c3ccncc3)c3ccc([n-]3)c2-c2ccncc2)C=C1.[Zn+2]`, the growth inhibition in assay [1] is -20.6%; in assay [2] it was -9.45%; in assay [3], -8.95%; in assay [4], 15.7%; in assay [5], 18.9%; in assay [6] it was -3.65%.

Consider `N#Cc1cc2ccccc2n(Cc2ccccc2)c1=O`, for which the growth inhibition is -8.85% in assay [1]; -9.9% in assay [2]; -9.4% in assay [3]; 7.85% in assay [4]; 3.75% in assay [5]; -9.55% in assay [6].

Take `c1ccc(-c2nc(-c3ccccn3)cc3ccccc23)cc1`: the growth inhibition in assay [1] was -2.05%; in assay [2], -17.6%; in assay [3], 10%; in assay [4], 2.8%; in assay [5], 5.4%; in assay [6], 18.8%.

With `COC(=O)/C=C/c1ccc2c(c1)CCCC2`, the growth inhibition in assay [1] is 18.1%; in assay [2], 15.1%; in assay [3], 10.6%; in assay [4] it was -8.7%; in assay [5], 22.2%; in assay [6], 24.4%.

Turning to `CCOC(=O)/C=C(/C)N`, the growth inhibition was -19.1% in assay [1]; -7.25% in assay [2]; -14.2% in assay [3]; 8.45% in assay [4]; 1.85% in assay [5]; -0.75% in assay [6].

Take `CC(=O)OC1CC[C@@]2(C)C(CC[C@]3(C)C2CC=C2[C@@H]4C(C)[C@H](C)CCC4(C)CCC23C)[C@@]1(C)C(=O)O` (stereo partly specified): the growth inhibition is 1.05% in assay [1]; 14.8% in assay [2]; 16.4% in assay [3]; 3.25% in assay [4]; 48.1% in assay [5]; 16.4% in assay [6].

On to `COc1ccc2c(c1)C(Cc1ccc(Oc3cc(CC4c5cc(OC)ccc5CC[N+]4(C)C)ccc3OC)cc1)[N+](C)(C)CC2` (stereo unspecified), for which the growth inhibition in assay [1] was -5.9%; in assay [2], 2.75%; in assay [3], -7.45%; in assay [4] it was -9.55%; in assay [5], -6.5%; in assay [6], -12.2%.

In the case of `Cc1ccc(-c2cs/c(=N\N=C3/CSC(=O)N3Cc3ccccc3)n2-c2cccc(C)c2)cc1`, the growth inhibition in assay [1] is 24.4%; in assay [2] it was 1.2%; in assay [3], -11.2%; in assay [4], -4.3%; in assay [5], 4.1%; in assay [6], 22.2%.

Turning to `COc1cc2c(c(OC)c1OC)-c1ccc(SC)c(=O)cc1[C@@H](NC(=O)NCCCl)CC2`, the growth inhibition in assay [1] was 1.1%; in assay [2], -16.8%; in assay [3] it was -18.1%; in assay [4], 4.6%; in assay [5] it was -28.4%; in assay [6], -10.2%.
